Source: article PMC7862700, “An all-to-all approach to the identification of sequence-specific readers for epigenetic DNA modifications on cytosine”

What was measured:
Assay in all cases: DAPPL (digital affinity profiling via proximity ligation, sequencing); 10 mM Tris-HCl pH 7.5, 50 mM NaCl, 1 mM DTT, 4% glycerol, room temperature, 30 min; GST-TFs on glutathione beads, 16-mer random dsDNA library, 0.1% formaldehyde crosslink after washing; high values mean tight binding
[1] = target: T1, FEV (Homo sapiens, UniProt Q99581 1-238); conditions: protein: recombinant; tags: N-terminal GST; dsDNA, one strand shown
T1 sequence: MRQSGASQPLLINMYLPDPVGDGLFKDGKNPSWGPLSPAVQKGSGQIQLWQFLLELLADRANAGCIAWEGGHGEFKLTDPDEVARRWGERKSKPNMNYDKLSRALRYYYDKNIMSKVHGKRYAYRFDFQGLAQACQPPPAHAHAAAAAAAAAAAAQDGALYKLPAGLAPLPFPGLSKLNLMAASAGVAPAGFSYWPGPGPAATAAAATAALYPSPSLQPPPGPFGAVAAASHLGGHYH
Method in brief: (§1)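 Sequencing on an Illumina NextSeq500 followed washing, crosslinking with 0.1% formaldehyde, proximity ligation (BsaI/T4 ligase, 1 h, 37 °C) and PCR amplification of pools that had been incubated for 30 min at room temperature with 200 nmole of a random double-stranded 16-mer DNA library in Tris/NaCl/DTT/glycerol buffer. Each pool held DNA-barcoded human transcription factors, expressed in yeast as GST fusions and captured on glutathione beads, plus a tag-only sample. Binding signal is a hexamer's read frequency for a factor divided by its frequency in the tag-only sample.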

[2] = target: ETV5 (Homo sapiens, UniProt P41161 1-510); conditions: protein: recombinant; tags: N-terminal GST; dsDNA, one strand shown
Method in brief: as §1

[3] = target: HSF1 (Homo sapiens, UniProt Q00613 1-529); conditions: protein: recombinant; tags: N-terminal GST; chain copies: 3; dsDNA, one strand shown
Method in brief: as §1

[4] = target: T2, SPIC (Homo sapiens, UniProt Q8N5J4 1-248); conditions: protein: recombinant; tags: N-terminal GST; dsDNA, one strand shown
T2 sequence: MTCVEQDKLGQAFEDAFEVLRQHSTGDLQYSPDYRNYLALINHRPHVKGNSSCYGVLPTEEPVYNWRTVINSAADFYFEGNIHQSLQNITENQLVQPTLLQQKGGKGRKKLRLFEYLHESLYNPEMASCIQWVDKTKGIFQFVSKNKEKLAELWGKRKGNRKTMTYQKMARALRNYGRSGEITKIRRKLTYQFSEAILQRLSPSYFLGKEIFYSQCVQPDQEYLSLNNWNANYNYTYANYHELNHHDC
Method in brief: as §1

[5] = target: ELF4 (Homo sapiens, UniProt Q99607 1-663); conditions: protein: recombinant; tags: N-terminal GST; dsDNA, one strand shown
Method in brief: as §1

[6] = target: T3, ELK4 (Homo sapiens, UniProt P28324-2 1-405); conditions: protein: recombinant; tags: N-terminal GST; dsDNA, one strand shown
T3 sequence: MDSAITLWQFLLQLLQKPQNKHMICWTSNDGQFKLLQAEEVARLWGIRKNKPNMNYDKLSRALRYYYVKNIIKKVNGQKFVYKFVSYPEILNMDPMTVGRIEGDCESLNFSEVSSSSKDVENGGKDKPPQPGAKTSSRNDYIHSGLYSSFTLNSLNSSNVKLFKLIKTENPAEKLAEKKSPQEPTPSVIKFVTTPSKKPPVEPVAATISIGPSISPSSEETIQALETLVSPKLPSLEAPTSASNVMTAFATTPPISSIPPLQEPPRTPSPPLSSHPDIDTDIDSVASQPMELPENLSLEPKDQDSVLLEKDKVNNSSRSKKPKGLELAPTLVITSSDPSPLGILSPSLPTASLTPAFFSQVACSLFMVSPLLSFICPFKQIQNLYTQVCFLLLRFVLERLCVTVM
Method in brief: as §1

[7] = target: T4, ETV2 (Homo sapiens, UniProt O00321 1-342); conditions: protein: recombinant; tags: N-terminal GST; dsDNA, one strand shown
T4 sequence: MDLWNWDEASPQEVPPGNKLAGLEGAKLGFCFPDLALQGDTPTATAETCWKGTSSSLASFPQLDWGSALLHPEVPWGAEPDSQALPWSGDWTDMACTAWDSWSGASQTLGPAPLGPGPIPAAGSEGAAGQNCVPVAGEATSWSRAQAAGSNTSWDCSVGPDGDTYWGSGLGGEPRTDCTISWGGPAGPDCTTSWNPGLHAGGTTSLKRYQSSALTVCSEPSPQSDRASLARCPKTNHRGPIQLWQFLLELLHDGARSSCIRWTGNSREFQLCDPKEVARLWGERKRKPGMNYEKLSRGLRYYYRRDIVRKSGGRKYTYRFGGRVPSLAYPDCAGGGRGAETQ
Method in brief: as §1

[8] = target: T5, ELF3 (Homo sapiens, UniProt P78545 1-371); conditions: protein: recombinant; tags: N-terminal GST; dsDNA, one strand shown
T5 sequence: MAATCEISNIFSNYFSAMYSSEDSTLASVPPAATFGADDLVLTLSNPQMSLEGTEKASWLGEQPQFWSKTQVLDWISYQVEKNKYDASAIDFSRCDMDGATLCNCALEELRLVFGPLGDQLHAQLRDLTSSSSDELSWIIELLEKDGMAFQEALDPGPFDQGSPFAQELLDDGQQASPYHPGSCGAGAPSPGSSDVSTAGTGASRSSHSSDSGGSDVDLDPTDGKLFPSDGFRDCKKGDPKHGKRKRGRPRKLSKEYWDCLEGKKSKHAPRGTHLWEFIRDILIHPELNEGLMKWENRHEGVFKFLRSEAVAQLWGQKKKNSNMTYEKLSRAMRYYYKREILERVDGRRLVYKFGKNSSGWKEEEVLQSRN
Method in brief: as §1

[9] = target: CRX (Homo sapiens, UniProt O43186 1-299); conditions: protein: recombinant; tags: N-terminal GST; dsDNA, one strand shown
Method in brief: as §1

[10] = target: ETV1 (Homo sapiens, UniProt P50549 1-477); conditions: protein: recombinant; tags: N-terminal GST; dsDNA, one strand shown
Method in brief: as §1

[11] = target: T6, ERF (Homo sapiens, UniProt P50548 1-548); conditions: protein: recombinant; tags: N-terminal GST; dsDNA, one strand shown
T6 sequence: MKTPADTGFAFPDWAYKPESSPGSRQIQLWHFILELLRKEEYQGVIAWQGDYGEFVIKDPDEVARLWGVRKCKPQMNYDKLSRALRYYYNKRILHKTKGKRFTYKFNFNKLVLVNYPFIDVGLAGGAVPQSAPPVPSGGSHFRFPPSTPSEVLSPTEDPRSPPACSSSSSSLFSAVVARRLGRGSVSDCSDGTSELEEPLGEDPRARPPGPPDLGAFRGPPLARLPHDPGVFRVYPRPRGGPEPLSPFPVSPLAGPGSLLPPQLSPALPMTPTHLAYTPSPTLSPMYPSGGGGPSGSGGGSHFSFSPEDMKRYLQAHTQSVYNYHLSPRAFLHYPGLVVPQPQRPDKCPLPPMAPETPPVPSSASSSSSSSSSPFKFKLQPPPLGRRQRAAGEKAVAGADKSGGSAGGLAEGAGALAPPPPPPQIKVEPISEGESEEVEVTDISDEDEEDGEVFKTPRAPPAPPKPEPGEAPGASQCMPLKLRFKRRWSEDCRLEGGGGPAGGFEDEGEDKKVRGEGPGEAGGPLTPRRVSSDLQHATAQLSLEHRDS
Method in brief: as §1

[12] = target: T7, ETV3L (Homo sapiens, UniProt Q6ZN32 1-361); conditions: protein: recombinant; tags: N-terminal GST; dsDNA, one strand shown
T7 sequence: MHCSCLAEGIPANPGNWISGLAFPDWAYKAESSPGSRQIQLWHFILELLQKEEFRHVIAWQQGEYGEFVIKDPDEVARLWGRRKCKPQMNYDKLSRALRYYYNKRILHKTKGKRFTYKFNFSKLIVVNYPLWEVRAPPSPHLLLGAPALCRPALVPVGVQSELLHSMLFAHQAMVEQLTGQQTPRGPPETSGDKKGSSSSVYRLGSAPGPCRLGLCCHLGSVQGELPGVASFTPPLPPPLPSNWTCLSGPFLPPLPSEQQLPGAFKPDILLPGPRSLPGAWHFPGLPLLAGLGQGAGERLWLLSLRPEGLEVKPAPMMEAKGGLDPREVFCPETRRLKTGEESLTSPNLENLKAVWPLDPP
Method in brief: as §1

[13] = target: T8, ETS2 (Homo sapiens, UniProt P15036 1-469); conditions: protein: recombinant; tags: N-terminal GST; dsDNA, one strand shown
T8 sequence: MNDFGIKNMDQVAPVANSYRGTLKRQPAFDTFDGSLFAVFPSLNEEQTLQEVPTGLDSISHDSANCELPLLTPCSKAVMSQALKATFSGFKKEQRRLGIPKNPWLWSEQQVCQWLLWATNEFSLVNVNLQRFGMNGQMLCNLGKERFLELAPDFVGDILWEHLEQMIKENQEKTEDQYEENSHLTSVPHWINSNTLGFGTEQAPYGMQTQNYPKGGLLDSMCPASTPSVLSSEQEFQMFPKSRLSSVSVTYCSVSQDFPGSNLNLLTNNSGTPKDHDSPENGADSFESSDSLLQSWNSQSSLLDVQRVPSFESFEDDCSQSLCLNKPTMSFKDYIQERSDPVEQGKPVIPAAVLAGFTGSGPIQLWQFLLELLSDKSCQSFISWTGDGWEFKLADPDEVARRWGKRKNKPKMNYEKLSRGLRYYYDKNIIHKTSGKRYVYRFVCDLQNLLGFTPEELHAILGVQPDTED
Method in brief: as §1

[14] = target: T9, SPDEF (Homo sapiens, UniProt O95238 1-335); conditions: protein: recombinant; tags: N-terminal GST; dsDNA, one strand shown
T9 sequence: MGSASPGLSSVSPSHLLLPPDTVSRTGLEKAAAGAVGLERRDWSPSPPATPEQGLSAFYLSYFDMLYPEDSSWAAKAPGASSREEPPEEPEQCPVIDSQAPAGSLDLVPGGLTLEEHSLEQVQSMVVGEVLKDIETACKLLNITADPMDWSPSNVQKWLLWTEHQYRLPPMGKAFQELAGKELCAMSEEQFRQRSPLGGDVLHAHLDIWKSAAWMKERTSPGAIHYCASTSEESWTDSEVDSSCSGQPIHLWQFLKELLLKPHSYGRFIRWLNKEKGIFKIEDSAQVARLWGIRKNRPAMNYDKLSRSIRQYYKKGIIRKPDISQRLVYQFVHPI
Method in brief: as §1

[15] = target: T10, ETV7 (Homo sapiens, UniProt Q9Y603 1-341); conditions: protein: recombinant; tags: N-terminal GST; dsDNA, one strand shown
T10 sequence: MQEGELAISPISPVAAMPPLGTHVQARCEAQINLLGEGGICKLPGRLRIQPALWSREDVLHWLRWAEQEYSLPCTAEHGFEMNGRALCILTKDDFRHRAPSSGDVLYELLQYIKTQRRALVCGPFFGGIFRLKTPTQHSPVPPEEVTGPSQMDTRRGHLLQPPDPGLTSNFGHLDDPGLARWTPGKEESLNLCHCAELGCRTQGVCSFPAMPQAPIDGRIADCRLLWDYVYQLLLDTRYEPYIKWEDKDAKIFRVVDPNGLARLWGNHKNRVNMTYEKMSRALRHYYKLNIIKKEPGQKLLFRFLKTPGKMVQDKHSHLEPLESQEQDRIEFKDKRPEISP
Method in brief: as §1

[16] = target: T11, ELF5 (Homo sapiens, UniProt Q9UKW6-2 1-255); conditions: protein: recombinant; tags: N-terminal GST; dsDNA, one strand shown
T11 sequence: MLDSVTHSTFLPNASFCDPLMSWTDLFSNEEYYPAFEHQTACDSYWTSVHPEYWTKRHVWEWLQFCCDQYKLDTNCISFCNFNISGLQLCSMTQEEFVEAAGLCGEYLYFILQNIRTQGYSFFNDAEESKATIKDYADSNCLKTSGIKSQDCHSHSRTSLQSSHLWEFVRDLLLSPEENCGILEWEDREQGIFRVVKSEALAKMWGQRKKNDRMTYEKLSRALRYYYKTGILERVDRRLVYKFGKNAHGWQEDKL
Method in brief: as §1

[17] = target: T12, ETV3 (Homo sapiens, UniProt P41162-2 1-143); conditions: protein: recombinant; tags: N-terminal GST; dsDNA, one strand shown
T12 sequence: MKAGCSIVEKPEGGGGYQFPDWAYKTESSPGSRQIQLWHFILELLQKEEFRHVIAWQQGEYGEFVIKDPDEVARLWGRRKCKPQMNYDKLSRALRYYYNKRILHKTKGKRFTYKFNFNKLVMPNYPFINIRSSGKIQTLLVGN
Method in brief: as §1

[18] = target: ETV6 (Homo sapiens, UniProt P41212 1-452); conditions: protein: recombinant; tags: N-terminal GST; dsDNA, one strand shown
Method in brief: as §1

Sequence of CRX (O43186 whole entry): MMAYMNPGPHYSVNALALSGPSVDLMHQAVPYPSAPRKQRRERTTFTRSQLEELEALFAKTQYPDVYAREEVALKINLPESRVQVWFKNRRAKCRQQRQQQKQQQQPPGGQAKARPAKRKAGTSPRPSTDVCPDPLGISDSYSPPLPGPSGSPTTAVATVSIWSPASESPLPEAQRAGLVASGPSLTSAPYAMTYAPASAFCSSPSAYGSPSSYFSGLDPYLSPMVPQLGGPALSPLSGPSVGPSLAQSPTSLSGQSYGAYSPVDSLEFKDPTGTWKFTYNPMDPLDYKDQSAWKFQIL
Sequence of ETV5 (P41161 whole entry): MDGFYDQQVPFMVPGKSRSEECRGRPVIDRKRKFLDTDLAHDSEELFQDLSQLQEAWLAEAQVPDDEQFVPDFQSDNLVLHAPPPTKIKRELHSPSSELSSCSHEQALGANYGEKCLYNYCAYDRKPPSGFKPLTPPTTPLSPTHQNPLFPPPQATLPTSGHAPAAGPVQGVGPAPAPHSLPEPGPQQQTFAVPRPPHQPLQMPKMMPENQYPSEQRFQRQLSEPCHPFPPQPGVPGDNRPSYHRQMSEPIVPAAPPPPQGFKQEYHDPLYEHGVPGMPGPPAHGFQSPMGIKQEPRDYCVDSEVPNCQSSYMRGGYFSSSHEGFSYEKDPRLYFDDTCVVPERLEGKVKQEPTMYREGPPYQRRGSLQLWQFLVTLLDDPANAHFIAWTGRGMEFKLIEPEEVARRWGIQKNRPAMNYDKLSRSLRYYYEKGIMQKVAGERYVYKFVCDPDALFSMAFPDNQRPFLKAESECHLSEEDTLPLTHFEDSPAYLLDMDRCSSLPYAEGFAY
Sequence of ETV1 (P50549 whole entry): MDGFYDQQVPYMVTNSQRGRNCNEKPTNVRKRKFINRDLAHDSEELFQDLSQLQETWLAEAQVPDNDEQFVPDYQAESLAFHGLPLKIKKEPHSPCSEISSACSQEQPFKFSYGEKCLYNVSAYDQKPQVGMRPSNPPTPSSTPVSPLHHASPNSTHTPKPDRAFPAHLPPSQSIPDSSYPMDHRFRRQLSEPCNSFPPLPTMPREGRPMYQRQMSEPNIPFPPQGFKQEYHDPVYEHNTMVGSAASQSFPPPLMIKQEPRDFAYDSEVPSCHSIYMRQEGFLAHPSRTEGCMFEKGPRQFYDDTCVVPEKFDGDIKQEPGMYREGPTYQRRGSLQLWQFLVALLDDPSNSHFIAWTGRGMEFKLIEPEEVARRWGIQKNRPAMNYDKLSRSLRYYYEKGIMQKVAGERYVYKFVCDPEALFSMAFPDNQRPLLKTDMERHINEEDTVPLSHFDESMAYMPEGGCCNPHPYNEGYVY
Sequence of ELF4 (Q99607 whole entry): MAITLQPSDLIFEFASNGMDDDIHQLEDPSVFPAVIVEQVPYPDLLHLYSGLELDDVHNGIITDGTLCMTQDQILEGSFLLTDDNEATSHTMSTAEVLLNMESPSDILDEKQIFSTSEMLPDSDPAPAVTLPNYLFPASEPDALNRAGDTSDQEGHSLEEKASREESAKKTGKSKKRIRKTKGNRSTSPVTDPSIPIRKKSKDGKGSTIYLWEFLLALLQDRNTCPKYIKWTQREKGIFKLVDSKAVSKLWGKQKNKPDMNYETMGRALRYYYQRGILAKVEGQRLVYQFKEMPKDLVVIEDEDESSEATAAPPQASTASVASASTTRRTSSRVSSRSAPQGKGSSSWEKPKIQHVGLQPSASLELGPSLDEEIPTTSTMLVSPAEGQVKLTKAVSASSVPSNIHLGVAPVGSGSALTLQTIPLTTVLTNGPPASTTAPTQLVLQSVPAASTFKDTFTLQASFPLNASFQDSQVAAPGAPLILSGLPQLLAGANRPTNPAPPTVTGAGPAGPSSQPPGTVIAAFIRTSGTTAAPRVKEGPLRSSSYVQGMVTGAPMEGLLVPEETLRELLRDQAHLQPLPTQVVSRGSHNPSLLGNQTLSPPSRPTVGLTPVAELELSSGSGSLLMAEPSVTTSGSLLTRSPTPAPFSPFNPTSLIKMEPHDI
Sequence of ETV6 (P41212 whole entry): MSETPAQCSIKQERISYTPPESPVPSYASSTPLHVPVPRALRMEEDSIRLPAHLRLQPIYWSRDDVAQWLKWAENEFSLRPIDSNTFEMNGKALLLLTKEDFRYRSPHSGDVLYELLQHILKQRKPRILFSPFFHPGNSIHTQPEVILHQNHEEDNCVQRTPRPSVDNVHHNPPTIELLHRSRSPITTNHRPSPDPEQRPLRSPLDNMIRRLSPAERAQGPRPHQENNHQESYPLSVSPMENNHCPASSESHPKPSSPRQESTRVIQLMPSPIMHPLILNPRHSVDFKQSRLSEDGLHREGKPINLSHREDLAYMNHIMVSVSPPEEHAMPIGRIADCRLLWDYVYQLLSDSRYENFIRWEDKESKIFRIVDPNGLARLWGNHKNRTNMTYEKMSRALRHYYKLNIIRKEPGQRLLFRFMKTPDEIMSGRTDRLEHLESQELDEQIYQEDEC
Sequence of HSF1 (Q00613 whole entry): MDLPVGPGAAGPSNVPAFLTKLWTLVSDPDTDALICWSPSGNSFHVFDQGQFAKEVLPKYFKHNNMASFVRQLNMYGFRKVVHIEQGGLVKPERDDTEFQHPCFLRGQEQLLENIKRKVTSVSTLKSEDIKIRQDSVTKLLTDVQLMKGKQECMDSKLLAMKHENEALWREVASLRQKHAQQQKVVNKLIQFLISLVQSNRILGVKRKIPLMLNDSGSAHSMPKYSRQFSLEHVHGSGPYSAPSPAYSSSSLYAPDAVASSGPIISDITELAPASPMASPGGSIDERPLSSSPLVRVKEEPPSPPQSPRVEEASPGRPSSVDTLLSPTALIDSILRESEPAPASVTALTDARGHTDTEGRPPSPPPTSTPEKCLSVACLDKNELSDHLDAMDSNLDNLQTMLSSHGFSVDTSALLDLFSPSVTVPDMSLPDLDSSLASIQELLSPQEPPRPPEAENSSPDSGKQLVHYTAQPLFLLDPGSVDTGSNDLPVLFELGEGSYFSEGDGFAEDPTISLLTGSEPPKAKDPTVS

CTCTGT
binding signal [1]: 1.39 fold enrichment (6-mer frequency, TF over GST control) | binding signal [2]: 1.42 fold enrichment (6-mer frequency, TF over GST control) | binding signal [3]: 1.15 fold enrichment (6-mer frequency, TF over GST control) | binding signal [4]: 1.5 fold enrichment (6-mer frequency, TF over GST control) | binding signal [5]: 1.33 fold enrichment (6-mer frequency, TF over GST control) | binding signal [6]: 1.5 fold enrichment (6-mer frequency, TF over GST control) | binding signal [7]: 1.39 fold enrichment (6-mer frequency, TF over GST control) | binding signal [8]: 1.4 fold enrichment (6-mer frequency, TF over GST control) | binding signal [9]: 1.18 fold enrichment (6-mer frequency, TF over GST control) | binding signal [10]: 1.43 fold enrichment (6-mer frequency, TF over GST control) | binding signal [11]: 1.5 fold enrichment (6-mer frequency, TF over GST control) | binding signal [12]: 1.33 fold enrichment (6-mer frequency, TF over GST control) | binding signal [13]: 1.5 fold enrichment (6-mer frequency, TF over GST control) | binding signal [14]: 1.45 fold enrichment (6-mer frequency, TF over GST control) | binding signal [15]: 1.43 fold enrichment (6-mer frequency, TF over GST control) | binding signal [16]: 1.37 fold enrichment (6-mer frequency, TF over GST control) | binding signal [17]: 1.43 fold enrichment (6-mer frequency, TF over GST control) | binding signal [18]: 1.44 fold enrichment (6-mer frequency, TF over GST control)
